Consider 85 compounds from PubChem BioAssay AID1851 (National Center for Advancing Translational Sciences (NCATS), 2009).

Several values for one entry are separate records, joined by “and”; a condition that tells them apart may be missing. Equal values may be shown once. About 5,700 (36%) of roughly 16,000 compounds were called active. Inconclusive results (about 24%) are left out. The list shows a part of the results. Unmarked numbers belong to inactive results. The call rests on the fitted dose curve; in most records, active means well fitted curve in the direction sought with a large enough effect; inconclusive means small, poorly fitted or top-dose-only effect, or effect the other way; inactive means no such curve, though single readings can be large or run the other way.

The AC50 is the concentration at which the activity in the assay is half-maximal.
On the % scale 0 is the no-effect control and ±100 the full control effect.

The target in the test is Cytochrome P450 1A2 (Homo sapiens) (UniProt P05177). The test is described as follows: Cytochrome panel assay with activity outcomes. As to conditions: recombinant CYP, pro-luciferin dealkylation, luminescence, p450-cyp1a2; series mostly up to 57.1 µM; activity, negative = inhibition: at the top concentration.
Cytochrome P450 1A2 (Homo sapiens), sequence (P05177 whole entry, looked up): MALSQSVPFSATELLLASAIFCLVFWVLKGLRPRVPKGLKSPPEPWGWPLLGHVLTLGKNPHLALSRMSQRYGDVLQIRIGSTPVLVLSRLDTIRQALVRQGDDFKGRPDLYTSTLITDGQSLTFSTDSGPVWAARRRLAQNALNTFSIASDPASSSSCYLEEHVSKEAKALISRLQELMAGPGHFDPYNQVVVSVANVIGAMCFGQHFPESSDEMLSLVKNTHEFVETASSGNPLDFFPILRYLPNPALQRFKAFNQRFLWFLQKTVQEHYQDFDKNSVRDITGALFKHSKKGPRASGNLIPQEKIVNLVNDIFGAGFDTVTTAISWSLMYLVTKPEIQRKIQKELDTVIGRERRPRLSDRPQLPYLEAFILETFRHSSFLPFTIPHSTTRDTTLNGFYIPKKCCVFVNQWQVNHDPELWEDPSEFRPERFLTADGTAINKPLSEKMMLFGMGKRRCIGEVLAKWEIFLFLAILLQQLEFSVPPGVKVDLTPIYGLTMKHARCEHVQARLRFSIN
For the compound `COC(=O)CC1C(=O)NCCN1C(=O)Nc1ccc(Cl)cc1` (stereo not given), the “activity, negative = inhibition” value is -14.1%.

Turning to `O=[N+]([O-])c1cccc2c(Br)[nH]nc12`, the AC50 is 0.126 µM (active).

Consider `Cc1cnc(CNc2ncnc3ccc(-c4ccc5c(c4)OCO5)cc23)cn1`, for which the AC50 is 0.398 µM (active).

Regarding `N#Cc1ccccc1NC(=O)Nc1cccs1`, the AC50 is 7.08 µM (active).

Consider `CCC(=O)Nc1ncnc2ncn(C(=O)CC)c12`, for which the activity, negative = inhibition is -5.19% [at 11.4 µM].

`Cc1ccsc1-c1nc(-c2ccccc2)c(-c2ccccc2)[nH]1`: the concentration at half-maximal activity (AC50) was 1.12 µM (active).

Consider `CCOc1ccc(N(C(=O)/C=C/C(=O)Nc2cc(C)on2)C(C(=O)NC2CCCC2)c2ccccc2C)cc1` (stereo not given), for which the “activity, negative = inhibition” value was -14.5%.

For `CN(C)c1ccc(-c2nc(N(C)Cc3ccco3)c3ccccc3n2)cc1`, the AC50 is 0.631 µM (active).

Regarding `O=C1C2Sc3[nH]c(=O)sc3C(c3ccccc3)C2C(=O)N1c1ccccc1` (stereo not given), the “activity, negative = inhibition” value was -9.7%.

With `Cc1cc2cccc(C)c2nc1SCC(=O)N(C)c1nc(-c2ccccc2)cs1`, the “activity, negative = inhibition” value is -13.1%.

For `CCOC(=O)N1CCC(NC(=O)CSCc2cnn(-c3ccccc3)c2-n2cccc2)CC1`, the “activity, negative = inhibition” value was -21.3%.

For `COc1ccc(CNc2ccnc(-c3cccc(NS(C)(=O)=O)c3)n2)c(OC)c1`, the AC50 is 15.8 µM (active).

As to `Clc1ccc(COn2c(-c3ccccc3)nc3ccccc32)cc1`, the AC50 was 1.58 µM (active).

Take `Nc1ccc(-c2nc3c(Cl)c(N)ccc3[nH]2)cc1`: the AC50 was 0.794 µM (active).

With `O=[N+]([O-])c1cc(C(F)(F)F)ccc1NCCCCNS(=O)(=O)c1ccc2ccccc2c1`, the “activity, negative = inhibition” value was -31.8%.

Consider `CC(=O)c1cn(CC(=O)Nc2c(C)cccc2C)c2ccccc12`, for which the “activity, negative = inhibition” value is -15.1%.

For the compound `COc1ccc(COC(=O)N/N=C2/C[C@@H](O)[C@@H](O)[C@@H]3[C@@H]4C(=O)N([C@@H](C)c5ccccc5)C(=O)[C@H]4CC[C@H]23)cc1`, the activity, negative = inhibition was -2.7% [at 11.4 µM].

For `O=CN1CCN(C[C@H](O)CN2CCCCC2)CC1`, the activity, negative = inhibition was -17.6% [at 2.29 µM].

`CCCn1cnc2c1c(=O)n(CCCCC(C)=O)c(=O)n2C`: the AC50 was 12.6 µM (active).

`CC(=O)c1c(O)cc(=O)n(-c2ccccc2)c1-c1cccc2ccccc12`: the “activity, negative = inhibition” value is 8.95%.

As to `NS(=O)(=O)c1ccc(N=Nc2c(O)c(C(=O)O)cc3ccccc23)cc1`, the activity, negative = inhibition was -20.8% [at 11.4 µM].

Consider `C/C(CC/C(C)=N/O)=N/O`, for which the activity, negative = inhibition was -12.6% [at 2.29 µM].

In the case of `CCNc1ncc2nc(-c3cccs3)c(=O)n(Cc3cccs3)c2n1`, the AC50 was 1.26 µM (active).

Take `CCCC(O)(CCC)C(=O)NN1CCCCC1`: the “activity, negative = inhibition” value was -7.66%.

Consider `CO[C@@H]1COC(=O)[C@H]2CCCN2C(=O)[C@@H](C)COC(=O)[C@H](COCc2ccccc2)NC(=O)C/C=C\[C@H]1C`, for which the activity, negative = inhibition is -3.84% [at 11.4 µM].

Regarding `CCCCCOc1ccc(OC(=O)c2ccncc2)cc1`, the AC50 is 12.6 µM (active).

In the case of `COC(=O)C/C=C\[C@@H](C)[C@@H](/C=N\O[C@@H](C)c1cn([C@H]2COC[C@H]2O)nn1)OC`, the activity, negative = inhibition is 9.97% [at 11.4 µM].

As for `Cc1ccc(C(=O)/C=C2\NCC(C)NC2=O)cc1` (stereo not given), the AC50 was 15.8 µM (active).

With `Cc1noc(C)c1C(=O)N1CCC[C@@]2(CCN(C(=O)NC(C)C)C2)C1`, the “activity, negative = inhibition” value was -23.1%.

With `O=c1c(-c2ccccc2)nc2cnc(N3CCOCC3)nc2n1-c1ccccc1`, the AC50 was 12.6 µM (active).

With `Cc1sc(NC(=O)C2CCCCC2)c(C#N)c1-c1ccccc1`, the AC50 is 5.01 µM (active).

For `COc1ccc(C(=O)N2CCC3(CCCN(Cc4ccccc4)C3)CC2)cc1`, the “activity, negative = inhibition” value is 7.68%.

In the case of `CN(C)CCCCN1CCc2c(n(C)c3ccccc23)C1=O`, the activity, negative = inhibition was -14.1% [at 2.29 µM].

For `CSc1nc(N)c2ncn([C@@H]3O[C@@H](COP(=O)(O)OP(=O)(O)O)[C@@H](O)[C@H]3O)c2n1`, the “activity, negative = inhibition” value is -5.39%.

Regarding `COc1ccc(-c2ccc3c(n2)CCCN3C[C@H](O)CN2CCCc3nc(-c4ccc(Br)cc4)ccc32)cc1`, the activity, negative = inhibition was -3.07% [at 11.4 µM] and -10.4% [at 11.4 µM].

In the case of `Cc1ccc(S(=O)(=O)N2CCN(C(=O)C3COc4ccccc4O3)CC2)cc1C` (stereo not given), the “activity, negative = inhibition” value was -49%.

With `O=C(c1ccco1)N1CCC2(CC1)CCN(c1ccccc1)CC2`, the “activity, negative = inhibition” value is -19%.

`CCOC(=O)C1=C2SCC(=O)N2C(N)=C(C#N)C1`: the AC50 is 1.26 µM (active).

With `CN(/C=C/C(=O)C(F)(F)F)Cc1ccccc1`, the “activity, negative = inhibition” value is -22.8%.

With `O=c1cnc2cnc(Nc3ccccc3)nc2n1CCc1ccccc1`, the AC50 is 3.16 µM (active).

On to `Cc1cc(NCc2ccccn2)ccc1Br`, for which the AC50 was 4.47 µM (active).

With `COC(=O)CSc1ncc(OC)c(OC)n1`, the “activity, negative = inhibition” value is -22%.

Regarding `N#Cc1ccc(CN2CCC3(CC2)CCN(C(=O)c2cc(C(F)(F)F)cc(C(F)(F)F)c2)CC3)cc1`, the “activity, negative = inhibition” value was -8.67%.

Consider `COc1ccc(NC(=O)N2CC3(CCN(C(=O)c4cccn4C)CC3)C2)cc1`, for which the “activity, negative = inhibition” value is -1.16%.

`CSC(=NC#N)N1CCN(c2ccc(Cl)cc2)CC1`: the AC50 was 4.47 µM (active).

In the case of `O=C1C[C@@H](O)[C@@H](O)[C@H]2[C@@H]3C(=O)N(c4cccc(Oc5ccccc5)c4)C(=O)[C@@H]3CC[C@H]12`, the activity, negative = inhibition is 0.387% [at 11.4 µM] and -5.49% [at 11.4 µM].

For the compound `C/C(=C\C(=O)c1ccc(Cl)cc1)NCc1ccc2c(c1)OCO2`, the AC50 was 1 µM (active).

For `CO[C@H]1COC(=O)C/C=C\[C@H](C)[C@@H](NS(=O)(=O)c2ccc(C)cc2)COC(=O)C/C=C\[C@@H]1C`, the activity, negative = inhibition is -4.23% [at 11.4 µM] and -3.02% [at 11.4 µM].

Regarding `CCCCSCc1nc2nc(Cl)c(Cl)nc2[nH]1`, the AC50 was 3.16 µM (active).

As for `CC(C)C[C@@H](N)C(=O)Nc1ccc2ccccc2c1`, the AC50 was 1.58 µM (active).

For `Cc1ccc(S(=O)(=O)NC(=O)Nc2ncn[nH]2)cc1`, the activity, negative = inhibition is -21.4% [at 2.29 µM].

On to `Nc1ncnc(N(c2ccccc2)C2CCCCC2)c1[N+](=O)[O-]`, for which the “activity, negative = inhibition” value is 11.3%.

On to `CCCCNC(=S)NNC(=O)CCn1nc(C)c(Br)c1C`, for which the AC50 is 14.1 µM (active).

In the case of `O=C(CCN1CCOCC1)Nc1ccc(F)cc1F`, the activity, negative = inhibition is -11.8% [at 11.4 µM].

With `CC1(C)Cc2ccccc2C(N/N=C/c2cccc(F)c2)=N1`, the AC50 was 11.2 µM (active).

`COc1ccc(C2C(C(=O)N3CCOCC3)c3ccccc3C(=O)N2c2ccc(OC)cc2)cc1` (stereo not given): the “activity, negative = inhibition” value is -15.8%.

As for `Cc1cc(C)n(-c2nc(NC(C)C)nc(NC(C)C)n2)n1`, the AC50 is 10 µM (active).

Turning to `CN(C)c1ccc(-c2cncnc2NCCN2CCOCC2)cc1`, the concentration at half-maximal activity (AC50) was 15.8 µM (active).

For the compound `O=C1N=C(N2CCOCC2)S/C1=C\C=C/c1ccccc1`, the AC50 is 14.1 µM (active).

In the case of `CCN(CC)S(=O)(=O)c1cc(C(=O)Nc2ccccc2C(=O)O)ccc1OC`, the AC50 was 15.8 µM (active).

In the case of `Cc1noc(C)c1C(=O)N1CCC2(CCN(Cc3ccncc3)CC2)CC1`, the “activity, negative = inhibition” value is 2.85%.

On to `O=C(O)c1ccc(SSc2ccc(C(=O)O)cn2)nc1`, for which the AC50 is 3.16 µM (active).

As for `CCCC(CCC)C(=O)NNc1cc(=O)c2c(=O)n(C)c(=O)n(C)c2[nH]1`, the “activity, negative = inhibition” value is -22.7%.

Turning to `O=C(Nc1ccc(Cl)cc1)OCc1cc(-c2ccccc2Cl)on1`, the AC50 is 0.447 µM (active).

Turning to `C[C@@H]1/C=C\CC(=O)OC[C@H](C)C(=O)N[C@@H](C)C(=O)OC1`, the activity, negative = inhibition was -0.299% [at 11.4 µM].

Take `CCc1cc2c(nc1CC)CCN(CC/C(C)=N/O[C@@H](C)c1cn([C@@H]3COC[C@@H]3O)nn1)C2`: the activity, negative = inhibition is -1.13% [at 11.4 µM].

Take `Cc1c2cnccc2c(C)c2c1c1ccccc1n2CCOC(=O)c1ccccc1`: the AC50 is 0.0794 µM (active).

For `COc1cccc(-c2nc(NC3CCNCC3)c3ccccc3n2)c1`, the AC50 is 12.6 µM (active).

Take `CCOC(=O)c1[nH]c2cc(OC)c(OC)cc2c1NC(=O)c1ccc2c(c1)OCO2`: the half-maximal activity concentration (AC50) was 2.24 µM (active).

As to `CC[C@@H]1CC(=O)N(SC[C@H](N)C(=O)O)C1=O`, the activity, negative = inhibition is -14.7% [at 11.4 µM].

With `Cc1cccc(C)c1OC[C@H](C)N`, the AC50 was 2.51 µM (active) and 398 nM (active).

`COc1cccc(-c2nc(N(C)Cc3ccco3)c3ccccc3n2)c1`: the AC50 was 0.316 µM (active).

Turning to `CC(C)C(C(=O)NCC1CCCO1)N(Cc1ccco1)C(=O)CNS(=O)(=O)c1ccc(F)cc1` (stereo not given), the “activity, negative = inhibition” value is -23.5%.

For `C=CCNC(=O)C1CCN(S(=O)(=O)CC)CC1`, the “activity, negative = inhibition” value is -0.27%.

Consider `CCCS(=O)(=O)N1CCCC(C(=O)NCCCOCC)C1` (stereo not given), for which the “activity, negative = inhibition” value was 9.24%.

Take `CC(C)OC(=O)c1cc2ccccc2oc1=O`: the half-maximal activity concentration (AC50) is 0.447 µM (active).

Take `C=CCn1c(SC(C)C(=O)NCc2ccc3c(c2)OCO3)nc2scc(-c3ccccc3)c2c1=O` (stereo not given): the AC50 is 10 µM (active).

`O=C1c2ccccc2C(=O)N1C[C@]1(C(=O)O)NCCS1(=O)=O`: the activity, negative = inhibition was -5.5% [at 2.29 µM].

Consider `Cc1ccc(NC(=O)Nc2ncccc2C)cc1`, for which the AC50 is 3.55 µM (active).

For `CC12CC[C@@H]3c4ccc(OP(=O)(O)O)cc4CCC3C1CCC2=O` (stereo not given in full), the activity, negative = inhibition is -13.4% [at 2.29 µM].

With `CC(=O)NNc1cccc(Cl)n1`, the “activity, negative = inhibition” value was -17.3%.

Regarding `Cc1ccc(-c2csc(C(C#N)=C3CCCC3)n2)cc1`, the AC50 was 3.55 µM (active).

Consider `COc1ccc(CCNC(=O)c2ccc3c(=O)n(Cc4ccco4)c(=S)[nH]c3c2)cc1OC`, for which the AC50 is 25.1 µM (active).

As for `Cn1c(=O)c2[nH]c([C@@H]3CC(=O)C[C@H](c4nc5c([nH]4)c(=O)n(C)c(=O)n5C)N3)nc2n(C)c1=O`, the activity, negative = inhibition was -18.2% [at 2.29 µM].

Turning to `Cc1ccc(-c2ccc(=O)n(CC(=O)NCCN(C)C)n2)cc1`, the “activity, negative = inhibition” value was -2.76%.
